Measurements published in the supplement of paper PMC9254222.
Whole data set: some 1,100 compounds, median “Wnt reporter firefly/Renilla luciferase ratio relative to plate median” near 1.1, cut for the highest 2% near 1.6. The list comes from a sample in which the highest values are over-represented; it also holds similar structures and randomly drawn compounds.

Tested on: HEK293T (UBE3A T485A transfected, BAR Wnt reporter)
Test: Wnt reporter firefly/Renilla luciferase ratio relative to plate median (fold (linear ratio)); higher = more Wnt/beta-catenin reporter activation
Details: 24 h
Summary of the method: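 Chemicals were robotically dosed at 0.01–100 uM for 24 h onto HEK293T cells, starting four hours after transfection with a BAR firefly luciferase Wnt reporter, TK-Renilla and an expression plasmid. The cells had been plated at 4500 cells/well in DMEM with 10% FBS at 37°C and 5% CO2. Following a Dual-Glo luciferase readout, the firefly/Renilla ratio served as the Wnt activity measure and raw Renilla as the cell health measure, both median-centred on each plate. Each value is the mean of four biological replicates.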

Row | Structure (SMILES) | Wnt reporter firefly/Renilla luciferase ratio (concentration: 0.1 uM) | Wnt reporter firefly/Renilla luciferase ratio (concentration: 1 uM) | Wnt reporter firefly/Renilla luciferase ratio (concentration: 10 uM) | Wnt reporter firefly/Renilla luciferase ratio (concentration: 100 uM) | Wnt reporter firefly/Renilla luciferase ratio (concentration: 0.01 uM)
1 | CCC(C)(c1ccc(O)cc1)c1ccc(O)cc1 [Bisphenol B] | 1.11 | 0.969 | 0.999 | 0.0398 | 
2 | O=[N+]([O-])c1ccc(Oc2ccc(Cl)cc2Cl)cc1 [Nitrofen] | 1.04 | 0.882 | 1.01 | 1.28 | 
3 | C=CCc1ccc2c(c1)OCO2 [Safrole] | 1.26 | 1.37 | 0.895 | 1.23 | 
4 | N=C(Nc1ccccc1)Nc1ccccc1 [1,3-Diphenylguanidine] | 1.06 | 1.28 | 0.977 | 1.02 | 
5 | CCc1nn(C)c(C(=O)NCc2ccc(C(C)(C)C)cc2)c1Cl [Tebufenpyrad] | 0.632 | 0.279 | 0.218 | 0.51 | 0.583
6 | Clc1ccc(C(c2ccc(Cl)cc2)C(Cl)Cl)cc1 | 0.983 | 0.999 | 0.984 | 1.16 | 
7 | Clc1ccccc1-c1nnc(-c2ccccc2Cl)nn1 [Clofentezine] | 1.25 | 0.999 | 1.19 | 1.59 | 1.31
8 | CC(C)(C)c1ccccc1O [2-tert-Butylphenol] | 1.53 | 1.54 | 1.25 | 0.813 | 
9 | Clc1cccc(Cl)c1Cl [1,2,3-Trichlorobenzene] | 1.09 | 1.1 | 1.05 | 1.01 | 
10 | CCNc1nc(NC(C)C)nc(SC)n1 [Ametryn] | 0.725 | 0.813 | 1.29 | 0.791 | 0.686
11 | O=[N+]([O-])c1ccc(Cl)cc1 [1-Chloro-4-nitrobenzene] | 1.04 | 1.2 | 1.02 | 1.38 | 
12 | Nc1nc(N)nc(NC2CC2)n1 [Cyromazine] | 1.18 | 0.955 | 1.02 | 1.22 | 1.01
13 | ClCC(Cl)CCl [1,2,3-Trichloropropane] | 1.21 | 1.09 | 1.12 | 1.41 | 
14 | CCON=C(CC)C1=C(O)CC(c2c(C)cc(C)cc2C)CC1=O (stereo not drawn) [Tralkoxydim] | 1.54 | 1.03 | 1.05 | 0.67 | 1.14
15 | CCC(=O)Nc1ccc(Cl)c(Cl)c1 [Propanil] | 1.71 | 0.955 | 1.25 | 0.294 | 1.31
16 | O=S(=O)([O-])C(F)(F)C(F)(F)C(F)(F)C(F)(F)C(F)(F)C(F)(F)F.[K+] | 1.21 | 0.967 | 1.07 | 1.21 | 
17 | N#CC(Br)(Br)C(N)=O [2,2-Dibromo-3-nitrilopropionamide] | 1.26 | 1.24 | 1.3 | 1.23 | 

Row | Structure (SMILES) | Wnt reporter firefly/Renilla luciferase ratio (concentration: 0.1 uM) | Wnt reporter firefly/Renilla luciferase ratio (concentration: 1 uM) | Wnt reporter firefly/Renilla luciferase ratio (concentration: 10 uM) | Wnt reporter firefly/Renilla luciferase ratio (concentration: 100 uM) | Wnt reporter firefly/Renilla luciferase ratio (concentration: 0.01 uM)
18 | Cc1cccc([N+](=O)[O-])c1 [3-Nitrotoluene] | 1.02 | 1.03 | 0.836 | 1.17 | 
19 | ClC1=C(Cl)C2(Cl)C3C(Cl)C=CC3C1(Cl)C2(Cl)Cl (stereo not drawn) [Heptachlor] | 0.972 | 1.07 | 1.17 | 1.24 | 
20 | CCCN(CCC)N=O [N-Nitrosodipropylamine] | 1.18 | 0.939 | 1.15 | 1.06 | 
21 | CCc1cccc(C)c1N(C(=O)CCl)C(C)COC (configuration not stated) [Metolachlor] | 1.6 | 0.921 | 0.833 | 0.28 | 0.768
22 | COC(=CC(N)=O)C(C)C(C=Cc1csc(-c2csc(C(C)C=CC=CC(C)C)n2)n1)OC (configuration not stated) [Myxothiazol] | 0.921 | 0.539 | 0.492 |  | 1.41
23 | CC(C)(OOC(C)(C)c1ccccc1)c1ccccc1 [Dicumyl peroxide] | 1.15 | 0.998 | 0.968 | 1.39 | 
24 | COc1cc(OC)nc(NC(=O)[N-]S(=O)(=O)c2ncccc2OCC(F)(F)F)n1.[Na+] [Trifloxysulfuron-sodium] | 1.02 | 1.23 | 1.22 | 1.52 | 1.06
25 | O=C(Oc1ccc(Br)cc1)N1CCN2CCC1CC2 | 1.11 | 0.988 | 1.09 | 0.334 | 
26 | CNC(=O)Oc1cccc2ccccc12 [Carbaryl] | 1.18 | 1.07 | 0.714 | 0.629 | 0.987
27 | Clc1ccc(C(Cl)(Cl)Cl)cc1 [4-Chlorobenzotrichloride] | 1.23 | 0.884 | 1.42 | 2.38 | 
28 | N#Cc1cc(Br)c(O)c(Br)c1 [Bromoxynil] | 0.882 | 0.923 | 0.998 | 0.286 | 0.815
29 | N#CSCSC#N [Methylene bis(thiocyanate)] | 0.976 | 1.05 | 1.31 |  | 0.967
30 | O=C(O)C(F)(F)C(F)(F)C(F)(F)C(F)(F)C(F)(F)F | 1.16 | 1.48 | 1.38 | 2.14 | 
31 | Nc1cc(Cl)cc(C(=O)O)c1Cl [Chloramben] | 1.14 | 1.12 | 1.34 | 1.49 | 
32 | O=S(=O)([O-])C(F)(F)C(F)(F)C(F)(F)C(F)(F)C(F)(F)C(F)(F)C(F)(F)C(F)(F)F.[K+] | 1.12 | 1.24 | 1.39 | 0.833 | 
33 | CCCCCOC(=O)c1ccccc1C(=O)OCCCCC [Dipentyl phthalate] | 1.06 | 1.36 | 1.14 | 1.15 | 
34 | CCNc1nc(Cl)nc(NCC)n1 [Simazine] | 1.19 | 1.01 | 1.06 | 1.52 | 1
